One experiment has as its target CNPPD1. In words: pooled miR-30 sensor sort-seq; sequence = guide strand. The following applies: shRNA.
For the sequence TTCAATGTACACCAGAGCCAGC, the sensor-assay potency score (higher = more potent) is -1.25. As for TTACTGGCCACCATCATGGAGA, the sensor-assay potency score (higher = more potent) is -0.834.

The sequence ATGAGCTACGTATTTCTTCTGG showed a sensor-assay potency score (higher = more potent) of -0.315. Still for that read-out and setting: the same measure for TCTCTCTGGAGCTTCTGGCAAA: -0.958; for TAGTCTGGGTTTCGGTGCCGGA: -1.29; for TATGCCACAGCTAACAGGCAAG: -1.37. TTCGACAGCAATGTCTGCCACC: the sensor-assay potency score (higher = more potent) was -0.8.

In turn, TTCGTCGTTGAAGACCTCCTCC yielded a sensor-assay potency score (higher = more potent) of 0.0687. TAGAGCCTCCTTCGGATCCGGG yielded a sensor-assay potency score (higher = more potent) of -1.33.

In the case of TGAAAAGGGAACATTGCTGAGG, the sensor-assay potency score (higher = more potent) was -0.362.

Turning to TCTGTGTAGGTGTACCAGCCTC, the sensor-assay potency score (higher = more potent) is -1.36. For the sequence TATTTCTTCTGGAGTCGGCGAA, the sensor-assay potency score (higher = more potent) was -0.148.

In another experiment the target is CNTD1. The experiment is described as above. Particulars: shRNA.
TAGACTGCTGTCTCCCCGGAGT: the sensor-assay potency score (higher = more potent) was -0.817.

TAAACTTGTTGACAAGCTGCTG: the sensor-assay potency score (higher = more potent) was -0.0466. Same read-out and setting: the same measure for AAACTTGTTGACAAGCTGCTGT: 0.446. Turning to TAAGAGAACTCAGCAATGCTTG, the sensor-assay potency score (higher = more potent) was -0.451. The sequence TTTGGATGAAAGCACTTGCTGC displayed a sensor-assay potency score (higher = more potent) of -0.907. Turning to TTTAGTGTGTAGATAGCCTAGA, the sensor-assay potency score (higher = more potent) turned out to be 0.238. With TTCATGCAGAAGATAGACCAGG, the sensor-assay potency score (higher = more potent) was -0.656. In turn, TTACCATAAACCTTTCTAGGAT returned a sensor-assay potency score (higher = more potent) of -0.637. Same read-out and setting: then TCTCTTATTATCTCTTGGCTGG, with -0.35.

On to TTCTAGGATTTCTACAGCCTGG, for which the sensor-assay potency score (higher = more potent) was -0.787. Sequence TTTTGGATGAAAGCACTTGCTG gave a sensor-assay potency score (higher = more potent) of -1.34.
Further: reference of the scale not given here.
